Article PMC5540273 (PLoS ONE, 2017)

Key:
Conditions in all cases: concentration: 1 μM, replicates: in singlicate; n = 1
ULK2 = system: ULK2
ULK3 = system: ULK3
VEGFR2 = system: T1, VEGFR2
T1 construct: gene KDR

VPS34 = system: T2, VPS34
T2 construct: gene PIK3C3

VRK2 = system: VRK2
WEE1 = system: WEE1
WEE2 = system: WEE2
WNK1 = system: WNK1
WNK2 = system: WNK2
WNK3 = system: WNK3
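Note: KINOMEscan kinase panel screen.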

| SMILES | %Inh (ULK2) [%] | %Inh (ULK3) [%] | %Inh (VEGFR2) [%] | %Inh (VPS34) [%] | %Inh (VRK2) [%] | %Inh (WEE1) [%] | %Inh (WEE2) [%] | %Inh (WNK1) [%] | %Inh (WNK2) [%] | %Inh (WNK3) [%] |
| --- | --- | --- | --- | --- | --- | --- | --- | --- | --- | --- |
| Cl.Cn1ccc(-c2cccc(Nc3ccnc4cc(-c5nccs5)ccc34)c2)n1 [GW525701] | 0 | 0 | 0 | 0 | 7 | 11 | 0 | 17 | 18 | 50 |
| c1ccc(-c2ccc3c(-c4ccnc(Nc5ccc6c(c5)OCCO6)n4)cnn3n2)cc1 [GW818941] | 0 | 15 | 9 | 0 | 7 | 2 | 0 | 2 | 0 | 15 |
| FC(F)(F)c1ccc(-c2cc(-c3c[nH]nc3-c3ccccn3)ccn2)cc1 [GW599550] | 0 | 0 | 4 | 0 | 0 | 12 | 0 | 0 | 7 | 31 |
| Clc1ccc(-c2cc(-c3c[nH]nc3-c3ccccn3)ccn2)cc1 [GW681251] | 0 | 1 | 0 | 0 | 11 | 18 | 0 | 16 | 0 | 19 |
| COc1ccc(NC(=O)Nc2ccc(C)c(-c3ccc(C(=O)Nc4ccncc4)cc3)c2)cc1 [GSK1398475] | 0 | 0 | 0 | 0 | 0 | 34 | 11 | 4 | 0 | 2 |
| Cl.Cl.c1ccc(-c2cc3ccncc3cc2OC2CCNCC2)cc1 [GSK1122999] | 0 | 4 | 0 | 67 | 0 | 5 | 11 | 7 | 0 | 0 |
| Fc1cccc(COc2ccc(Nc3ncnc4cc[nH]c34)cc2Cl)c1 | 14 | 34 | 16 | 18 | 13 | 12 | 4 | 0 | 14 | 0 |
| CC(C)N1CCC(n2cnc(-c3ccc(F)cc3)c2-c2ccnc(N)n2)CC1 [SB-223132] | 0 | 5 | 0 | 27 | 0 | 17 | 0 | 0 | 0 | 0 |
| CCCc1ccc(S(=O)(=O)NC2CCN(c3ccnc(Nc4ccc(OC)cc4)n3)C2)cc1 (stereo not shown) [GSK1379737] | 0 | 7 | 0 | 36 | 4 | 12 | 0 | 8 | 0 | 38 |
| CNc1nccc(-c2c(-c3ccc(F)cc3)ncn2CCCN2CCOCC2)n1 [SB-222516] | 0 | 17 | 0 | 0 | 0 | 0 | 9 | 1 | 0 | 0 |
| CCC(CC)(CC)n1cnc2c(N)ncnc21 [SKF-97620] | 2 | 42 | 13 | 34 | 0 | 9 | 6 | 21 | 0 | 26 |
| Cn1ccc2ncnc(Oc3ccc(NC(=O)Nc4cccnc4)c(Cl)c3)c21 | 8 | 0 | 74 | 0 | 0 | 0 | 28 | 0 | 0 | 0 |
| COc1ccc(NC(=O)c2ccc(-c3cc(-c4nnc(C)o4)ccc3C)cc2)cc1 [GW595885] | 0 | 24 | 0 | 0 | 25 | 0 | 2 | 0 | 1 | 25 |
| OCCOCCn1ccc2ncnc(Nc3ccc(Oc4cccc(Cl)c4)c(Cl)c3)c21 | 0 | 0 | 0 | 0 | 46 | 0 | 0 | 0 | 0 | 0 |
| Fc1ccc(Nc2nccc(-c3c(-c4ccc(Cl)cc4)nn4ncccc34)n2)cc1F [GW829058] | 100 | 33 | 25 | 5 | 34 | 10 | 2 | 42 | 0 | 41 |
| O=C(Nc1n[nH]c2nc(-c3ccco3)c(Br)cc12)c1ccc(CN2CCCC2)cc1.O=C(O)[C@H](O)[C@@H](O)C(=O)O [SB-742352] | 0 | 27 | 48 | 0 | 0 | 0 | 4 | 0 | 0 | 0 |
| C[C@H]1CC[C@@H](C(=O)Nc2ccccc2)CN1c1cc(-c2ccc3c(N)n[nH]c3c2)nc(N)n1 [GSK2283293] | 0 | 7 | 0 | 0 | 19 | 11 | 14 | 2 | 0 | 17 |

| SMILES | %Inh (ULK2) [%] | %Inh (ULK3) [%] | %Inh (VEGFR2) [%] | %Inh (VPS34) [%] | %Inh (VRK2) [%] | %Inh (WEE1) [%] | %Inh (WEE2) [%] | %Inh (WNK1) [%] | %Inh (WNK2) [%] | %Inh (WNK3) [%] |
| --- | --- | --- | --- | --- | --- | --- | --- | --- | --- | --- |
| Fc1cccc(COc2ccc(Nc3ncnc4nn5ccccc5c34)cc2Cl)c1 [GW689066] | 0 | 2 | 0 | 60 | 28 | 0 | 0 | 0 | 0 | 20 |
| Fc1cccc(COc2ccc(Nc3ncnc4sc(-c5ccc[nH]5)cc34)cc2Cl)c1 [GW707818] | 0 | 1 | 8 | 0 | 26 | 6 | 0 | 12 | 6 | 13 |
| O=C(NCCCN1CCCC1=O)c1cnc(NCc2cc(Cl)ccc2Cl)nc1NC1CCNCC1 | 0 | 0 | 0 | 0 | 70 | 0 | 0 | 0 | 0 | 0 |
| CS(=O)(=O)CCNCc1nc(-c2ccc3ncnc(Nc4ccc(OCc5cccc(F)c5)c(Cl)c4)c3c2)cs1.Cl [GW583340] | 0 | 0 | 1 | 0 | 0 | 9 | 0 | 4 | 9 | 18 |
| CC(C)(C)OC(=O)NC1CCCN(c2cc(-c3ccc4c(N)n[nH]c4c3)nc(N)n2)C1 (stereo not shown) [GSK2286096] | 0 | 0 | 0 | 0 | 0 | 17 | 0 | 6 | 70 | 8 |
| CN1c2ccc(-c3ccc(C(=O)NCCO)cc3)cc2-c2[nH]ncc2S1(=O)=O | 30 | 0 | 44 | 30 | 0 | 0 | 1 | 0 | 0 | 0 |
| CSc1nn2c(=O)cc(N3CCOCC3)nc2n1Cc1cccc(Cl)c1Cl [GSK2347225] | 0 | 0 | 0 | 97.1 | 0 | 29 | 35 | 11 | 18 | 4 |
| CCn1c(-c2ccncc2)nc2cnccc21 [SB-735216] | 8 | 25 | 24 | 25 | 0 | 0 | 1 | 0 | 29 | 21 |
| Nc1nccc2scc(-c3ccc4c(c3)CCN4C(=O)Cc3cc(F)ccc3F)c12 [GSK2587663] | 0 | 6 | 0 | 8 | 0 | 44 | 0 | 33 | 0 | 37 |
| Nc1n[nH]c2nnc(-c3ccccc3)cc12 [SB-517389] | 0 | 10 | 0 | 0 | 0 | 21 | 15 | 10 | 17 | 5 |
| COc1ccc(Nc2nccc(N3CCC(NC(=O)Nc4ccc5c(c4)OCO5)C3)n2)cc1 (stereo not shown) [GSK1379745] | 0 | 15 | 0 | 13 | 0 | 12 | 14 | 2 | 0 | 15 |
| Cn1ccc2ncnc(Nc3ccc(Oc4cccc(Cl)c4)c(Cl)c3)c21 | 31 | 38 | 0 | 52 | 0 | 0 | 34 | 0 | 31 | 0 |
| Cl.c1ccc(Cn2ncc3cc(Nc4ncnc5ccccc45)ccc32)cc1 [GW273749] | 0 | 5 | 20 | 0 | 0 | 10 | 3 | 3 | 3 | 0 |
| FC(F)(F)c1ccc(-c2nn3ncccc3c2-c2ccnc(Nc3cccc(C(F)(F)F)c3)n2)cc1 [GW828205] | 0 | 0 | 0 | 8 | 0 | 5 | 11 | 0 | 0 | 0 |
| COC(=O)c1c(-c2ccccc2)c2cc(Cl)ccc2c(=O)n1Cc1ccc(S(C)(=O)=O)cc1 | 0 | 0 | 0 | 0 | 10 | 0 | 0 | 0 | 4 | 0 |
| CC(=O)Nc1n[nH]c2ncc(-c3ccccc3)cc12 [SB-548492] | 35 | 30 | 18 | 7 | 0 | 0 | 20 | 0 | 0 | 0 |
| COc1cc2ncnc(Nc3ccc(OCc4ccccc4Br)c(Cl)c3)c2cc1OC.Cl [GI261590] | 0 | 3 | 0 | 0 | 11 | 0 | 0 | 14 | 0 | 22 |
